{"source": "the supplement of paper PMC9694430", "data": [{"tested_on": "LOC_OS01G70970-cb002", "experiment": "thermal shift delta Tm vs DMSO control; higher = stronger stabilization (binding)", "conditions": "12.5 µM; protein concentration 2 µM", "outline": "(§1)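 The melting temperature shift given here is a triplicate mean, measured against protein that received only DMSO. Melting temperatures came from Boltzmann fits of differential scanning fluorimetry data on E. coli-expressed, purified rice kinase domain constructs. Each 19.5 μl well contained 2 μM kinase, 100 mM potassium phosphate pH 7.5, 150 mM NaCl, 10% glycerol, 5 × SYPRO Orange and compound in DMSO. Plates were scanned from 25°C to 95°C at 0.05°C/s.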", "units": {"thermal shift delta Tm": "°C"}, "values": [{"smiles": "CO[C@H]1C[C@@H]2CC[C@@H](C)[C@@](O)(O2)C(=O)C(=O)N2CCCC[C@H]2C(=O)O[C@H]([C@H](C)C[C@@H]2CC[C@@H](OCCO)[C@H](OC)C2)CC(=O)[C@H](C)/C=C(\\C)[C@@H](O)[C@@H](OC)C(=O)[C@H](C)C[C@H](C)/C=C/C=C/C=C/1C", "note": "[Everolimus (RAD001)]", "thermal shift delta Tm": -0.1}, {"smiles": "COc1ccc(S(=O)(=O)N(CCO)c2ccccc2CN(C)C/C=C/c2ccc(Cl)cc2)cc1", "note": "[KN-93 Phosphate]", "thermal shift delta Tm": 0.38}, {"smiles": "CN(C[C@@H]1COCCO1)S(=O)(=O)Nc1ccc2ccc3ncc(-c4cnn(C)c4)cc3c(=O)c2c1", "thermal shift delta Tm": 9.99}, {"smiles": "COc1ccc(CCNCc2ccc(OCc3ccc(Cl)nc3)c(OC)c2)cc1OC", "thermal shift delta Tm": 0.23}, {"smiles": "Clc1ccc(C2(c3ccc(-c4cn[nH]c4)cc3)CCNCC2)cc1", "thermal shift delta Tm": 0.01}, {"smiles": "CN(C)Cc1cccc(N/C(=C2\\C(=O)Nc3cc(C(N)=O)ccc32)c2ccccc2)c1", "thermal shift delta Tm": 0.87}, {"smiles": "CC[C@H](CO)Nc1nc(NCc2ccccc2)c2ncn(C(C)C)c2n1", "note": "[Roscovitine (Seliciclib,CYC202)]", "thermal shift delta Tm": 0.28}, {"smiles": "Cc1cc(Nc2cc(N3CCN(C)CC3)nc(/C=C/c3ccccc3)n2)n[nH]1", "thermal shift delta Tm": 3.04}]}, {"tested_on": "LOC_OS02G07810-cb001", "experiment": "thermal shift delta Tm vs DMSO control; higher = stronger stabilization (binding)", "conditions": "12.5 µM; protein concentration 2 µM", "outline": "as §1", "units": {"thermal shift delta Tm": "°C"}, "values": [{"smiles": "CCOc1cc2ncc(C#N)c(Nc3ccc(OCc4ccccn4)c(Cl)c3)c2cc1NC(=O)/C=C/CN(C)C", "note": "[Neratinib (HKI-272)]", "thermal shift delta Tm": 0.52}, {"smiles": "COc1cc2nccc(Oc3ccc(NC(=O)Nc4cc(C)on4)c(Cl)c3)c2cc1OC", "note": "[Tivozanib (AV-951)]", "thermal shift delta Tm": 0.91}, {"smiles": "O=C1NC(=O)C(c2ccccc2[N+](=O)[O-])=C1Nc1ccc(O)c(Cl)c1", "thermal shift delta Tm": 1.72}, {"smiles": "Cc1c(C(=O)N2CCOc3ccc(-c4ccc(N)nc4)cc3C2)ccc(S(C)(=O)=O)c1F", "thermal shift delta Tm": -0.03}, {"smiles": "Cn1nccc1Nc1nccc(-c2ccn([C@H](CO)c3ccc(Cl)c(F)c3)c(=O)c2)n1", "thermal shift delta Tm": -0.02}, {"smiles": "COc1cc2c(N3CCN(C(=O)Nc4ccc(OC(C)C)cc4)CC3)ncnc2cc1OCCCN1CCCCC1", "note": "[Tandutinib (MLN518)]", "thermal shift delta Tm": 0.79}, {"smiles": "C[C@@H]1COCCN1c1cc(=O)n2c(n1)N(Cc1cncc(Cl)c1)[C@H](C(F)(F)F)CC2", "thermal shift delta Tm": 0.77}, {"smiles": "COc1ccc(F)c(F)c1C(=O)c1cnc(NC2CCN(S(C)(=O)=O)CC2)nc1N", "thermal shift delta Tm": 0.5}, {"smiles": "O=C(NCc1ccccc1)c1csc(Nc2ccncn2)n1", "note": "[Thiazovivin]", "thermal shift delta Tm": 1.58}, {"smiles": "CCN(CC)CCCCNc1ncc2cc(-c3cc(OC)cc(OC)c3)c(NC(=O)NC(C)(C)C)nc2n1", "thermal shift delta Tm": 0.72}, {"smiles": "O=c1cc(N2CCOCC2)oc2c(-c3ccc4c(c3)OCCO4)csc12", "thermal shift delta Tm": -0.78}, {"smiles": "Nc1ccc(C(=O)Nc2cccc(-c3nc(N4CCOCC4)c4oc5ncccc5c4n3)c2)cn1", "thermal shift delta Tm": 0.77}, {"smiles": "O=C(NC[C@H](O)CO)c1ccncc1Nc1ccc(I)cc1F", "thermal shift delta Tm": 0.72}, {"smiles": "CCOc1cc2ncc(C#N)c(Nc3ccc(F)c(Cl)c3)c2cc1NC(=O)/C=C/CN(C)C", "note": "[Pelitinib (EKB-569)]", "thermal shift delta Tm": 0.84}, {"smiles": "COc1cc2ncnc(Nc3ccc(Cl)cc3F)c2cc1OC", "thermal shift delta Tm": 1.32}, {"smiles": "Cc1cc(Nc2ncnc3ccc(NC4=NC(C)(C)CO4)cc23)ccc1Oc1ccn2ncnc2c1", "note": "[Irbinitinib (ARRY-380, ONT-380)]", "thermal shift delta Tm": -0.86}, {"smiles": "CC1(C)CNc2cc(NC(=O)c3cccnc3NCc3ccncc3)ccc21", "note": "[Motesanib Diphosphate (AMG-706)]", "thermal shift delta Tm": 0.59}, {"smiles": "COC(=O)Nc1ccc(-c2nc(N3CCOCC3)c3cnn(C4CCN(C(=O)OC)CC4)c3n2)cc1", "thermal shift delta Tm": 0.91}, {"smiles": "COc1cc(C(=O)N2CCC(N3CCN(C)CC3)CC2)ccc1Nc1ncc2c(n1)N(C)c1ccccc1C(=O)N2C", "thermal shift delta Tm": 0.46}, {"smiles": "C=C(C)[C@@H]1CC[C@]2(C)CC[C@]3(C)[C@H](CC[C@@H]4[C@@]5(C)CC[C@H](O)C(C)(C)[C@@H]5CC[C@]43C)[C@@H]12", "note": "[Lupeol]", "thermal shift delta Tm": 1}, {"smiles": "Oc1cccc(-c2nc(N3CCOCC3)c3oc4ncccc4c3n2)c1", "thermal shift delta Tm": 0.91}, {"smiles": "CCn1c(N)c(C(=O)NC)c(=O)c2ccc(C#CC(C)(O)COC)nc21", "note": "(centres undefined)", "thermal shift delta Tm": 0.99}, {"smiles": "CCOc1cc(C(=O)N2CCC(N3CCN(C)CC3)CC2)ccc1Nc1ncc2c(n1)N(C1CCCC1)c1ccccc1C(=O)N2C", "thermal shift delta Tm": 0.06}, {"smiles": "Cc1ccc(NC(=O)c2cccc(C(C)(C)C#N)c2)cc1Nc1ccc2ncn(C)c(=O)c2c1", "thermal shift delta Tm": 1.74}, {"smiles": "Nc1ccc(-c2ccc3ncc4ccc(=O)n(-c5cccc(C(F)(F)F)c5)c4c3c2)cn1", "note": "[Torin 2]", "thermal shift delta Tm": 0.19}, {"smiles": "CCN(CC)CCCC(C)Nc1ccnc2cc(Cl)ccc12", "note": "(centres undefined) [Chloroquine Phosphate]", "thermal shift delta Tm": 0.25}]}]}
